# From PubChem BioAssay AID1946 (Johns Hopkins Ion Channel Center, 2009)
# About 180 (7.5%) of roughly 2,400 compounds were called active. What follows is part of a selection rich in actives, with near analogues and random picks from the rest. Unmarked numbers belong to inactive results.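 The calls were made as follows: active = readout below zero, meaning a drop past 3 SD under the dofetilide-free negative control mean; inactive = the rest.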
# Molecular target: Potassium voltage-gated channel subfamily KQT member 2 (Rattus norvegicus) (UniProt O88943)
# Assay: rat KCNQ2 channel inhibition by compounds alone, confirmation, counter-screen for hERG block protector project, cell-based, CHO, FluxOR thallium flux (AID 1946)
# Settings: CHO-KCNQ2 cells, FluxOR thallium flux fluorescence; at 10 µM; active compounds read low; zero marks the 3-SD hit cutoff
# Potassium voltage-gated channel subfamily KQT member 2 (Rattus norvegicus), sequence (O88943 whole entry, looked up): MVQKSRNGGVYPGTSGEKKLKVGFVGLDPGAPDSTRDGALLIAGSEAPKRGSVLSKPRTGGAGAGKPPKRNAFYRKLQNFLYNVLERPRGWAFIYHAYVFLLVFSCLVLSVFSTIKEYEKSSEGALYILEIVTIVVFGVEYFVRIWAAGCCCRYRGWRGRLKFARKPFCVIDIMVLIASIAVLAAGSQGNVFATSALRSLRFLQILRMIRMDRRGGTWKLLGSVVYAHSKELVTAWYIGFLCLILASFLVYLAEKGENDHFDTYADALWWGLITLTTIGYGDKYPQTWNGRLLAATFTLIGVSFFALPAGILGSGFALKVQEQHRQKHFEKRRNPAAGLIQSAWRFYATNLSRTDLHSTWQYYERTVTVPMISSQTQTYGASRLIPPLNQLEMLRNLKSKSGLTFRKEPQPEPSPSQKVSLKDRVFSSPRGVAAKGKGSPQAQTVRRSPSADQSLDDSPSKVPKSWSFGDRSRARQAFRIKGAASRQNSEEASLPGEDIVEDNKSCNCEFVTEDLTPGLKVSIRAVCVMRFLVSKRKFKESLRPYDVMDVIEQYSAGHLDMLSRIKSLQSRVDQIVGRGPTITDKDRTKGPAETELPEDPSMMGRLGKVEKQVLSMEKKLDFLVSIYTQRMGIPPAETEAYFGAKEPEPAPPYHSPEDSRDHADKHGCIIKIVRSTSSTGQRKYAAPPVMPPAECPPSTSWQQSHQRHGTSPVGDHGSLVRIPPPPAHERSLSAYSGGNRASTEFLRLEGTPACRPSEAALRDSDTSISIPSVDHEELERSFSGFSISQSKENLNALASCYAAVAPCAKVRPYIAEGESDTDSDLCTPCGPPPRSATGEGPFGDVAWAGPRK
row,SMILES,activity change vs negative control
1,COc1cccc2cc(-c3nc4ccccc4[nH]3)c(=O)oc12,-9.4% (active)
2,Cn1ncc2c(NNC(=O)Cc3ccccc3)ncnc21,15.1%
3,COc1ccc(C(=O)Nc2ccccc2C(=O)O)cc1Cl,19.2%
4,O=C(Nc1ccc(N2CCOCC2)cc1)c1ccc(S(=O)(=O)N2CCCCC2)cc1,10.5%
5,O=C(NC(=S)Nc1cccnc1)c1cc2ccccc2o1,31.9%
6,CCC(C)N(C(=O)CSc1nnc(NC(C)C)s1)C1CCS(=O)(=O)C1 (configuration not stated),-0.9% (active)
7,O=c1c2cc(Br)ccc2nc(-c2ccc([N+](=O)[O-])cc2)n1O,66.7%
8,Cc1ccc(-c2onc3ccc(Cl)cc23)cc1,-2% (active)
9,O=[N+]([O-])c1ccc(-c2ccc(/C=N/n3cnnc3)o2)c(Br)c1,3.2%
10,O=C(CCC(=O)Nc1ccccc1)NNC(=O)c1ccco1,3.9%
11,COc1ccccc1C(=O)Nc1ccc(C(=O)N2CCCC2)cc1,14.7%
12,O=C1c2ccccc2NC(c2ccc(Br)s2)N1O (configuration not stated),92.4%
13,COC(=O)Oc1ccc(/C=C/C(=O)OC(C)C)cc1OC(=O)OC,24.5%
14,CCCn1c(SCN2C(=O)c3ccccc3C2=O)nc2cc(Cl)ccc2c1=O,50.5%
15,Cc1[nH]c(-c2ccccn2)nc(=S)c1Cl,107%
16,Cc1ccc(NC(=O)CSc2nnc(C3CC3)n2CC2CCCO2)c(C)c1 (configuration not stated),-4.1% (active)
17,COc1cccc2sc(Nc3nnc(-c4ccc(F)cc4)o3)nc12,69.1%
18,COc1cc(-c2nnc(SCC(=O)O)n2-c2ccccc2)cc(OC)c1OC,0.6%
19,CCn1c(SCC(N)=O)nc2sc3c(c2c1=O)CCCC3,60.6%
20,Cc1c(-c2ccccc2)sc2nc[nH]c(=S)c12,75%
21,COC(=O)c1ccc(CSc2ncnc3sc(C)c(C)c23)o1,23%
22,CC(=O)c1c(NC(=O)c2ccccc2)[nH]c(-c2ccccc2)nc1=S,30.6%
23,COc1cc(C2C(C#N)=C(N)Oc3c2ccc2ccccc32)ccc1OCC(=O)Nc1ccc(C)cc1 (configuration not stated),-0.6% (active)
24,CCOC(=O)Cn1cc(C=O)c2ccccc21,8.6%
25,Oc1c(Br)cc(Br)cc1C=Nc1ccc2[nH]ncc2c1,54.4%

row,SMILES,activity change vs negative control
1,CCOC(=O)c1c(NC(=O)CN2CCN(C(=O)c3ccco3)CC2)sc2c1CCCC2,39%
2,O=c1c2ccc(Cl)cc2nc(-c2cccc(C(F)(F)F)c2)n1O,141%
3,Fc1ccc(N2CCN(c3ccc4c(C(F)(F)F)cc(C(F)(F)F)nc4n3)CC2)cc1,-5.3% (active)
4,COc1ccc(Cn2c(O)cc(=O)[nH]c2=O)cc1,1.4%
5,CCC(=O)Nc1nnc(-c2ccccn2)o1,-0.7% (active)
6,CC(C)Oc1cccc(C(=O)N2CCCC2)c1,9.7%
7,Cc1cccc(C(=O)NC(=S)NNC(=O)c2ccc(Cl)cc2)c1,-7.1% (active)
8,Cc1ccc(Cn2nnc3c(=O)n(CC(=O)N4CCCc5ccccc54)cnc32)cc1,13%
9,Cc1cc([N+](=O)[O-])c(C)cc1-c1ccc(/C=N/NC(=O)Cn2nnnc2N)o1,19.5%
10,O=C(COc1ccccc1)NC(=S)N1CCc2ccccc21,25.7%
11,Cc1ccc(-c2nc(N)s[n+]2-c2ccccc2)cc1,42.6%
12,CC1=CC(=O)C(C(C)C)=CC1=NC(=O)c1ccc(C)cc1,-1% (active)
13,O=C(Nc1cccc(N=Cc2cc(Cl)cc(Br)c2O)c1)c1ccco1,53.8%
14,O=C(O)CSCc1c(F)cccc1Cl,-3.5% (active)
15,O=c1cc(-c2ccccc2)cc(-c2ccccc2)n1O,72.2%
16,COC(=O)CCn1[nH]c(=O)c2ccccc2c1=O,15.6%
17,CCOC(=O)C(=CNc1cc(C)nn1C(C)(C)C)C(=O)OCC,13%
18,COc1ccccc1C(=O)NNC(=O)C(=O)Nc1cccc(Cl)c1C,160%
19,Cc1ccc(CN2CCN(CC(=O)NC(C)c3ccc4c(c3)OCCO4)C2=O)cc1 (configuration not stated),38.3%
20,COc1ccc(NC(=S)NC(NC(=O)c2cccc3ccccc23)C(Cl)(Cl)Cl)c([N+](=O)[O-])c1 (configuration not stated),-0.3% (active)
21,CCC(c1nnc(SCC(=O)NCCc2ccc(Cl)cc2Cl)o1)N(C)C (configuration not stated),-0.1% (active)
22,Cc1ccc(Nc2cc(C)nn2-c2nc(C)cc(=O)[nH]2)cc1,83.1%
23,O=C(NC(=S)Nc1nc(-c2ccc([N+](=O)[O-])cc2)cs1)c1ccco1,42%
24,O=C(COc1ccc(C(=O)c2ccccc2)cc1)Nc1cccnc1,-20.5% (active)
25,Cc1cc(N2C(=O)C(O)=C(C(=O)c3cccs3)C2c2ccccc2)no1 (configuration not stated),-1.4% (active)

row,SMILES,activity change vs negative control
1,COCCCn1c(=S)[nH]c2c(sc3ccccc32)c1=O,12.3%
2,O=C(/C=C/Nc1ccc(F)cc1)c1ccco1,12.2%
3,CCOC(=O)C(=CNc1ccc(OC)cc1[N+](=O)[O-])C(=O)OCC,13.9%
4,C/C(=N\NC(=O)c1cc2ccccc2cc1O)c1ccc(C)o1,53.8%
5,Nc1nnc(SCC(=O)OCc2ccc(F)cc2)s1,-2.1% (active)
6,CCC1=NN(C(=O)c2ccc(Cl)cc2)C(O)(c2ccc(C)cc2)C1 (configuration not stated),11.1%
7,COc1cccc(C(=O)NNC(=O)C(=O)Nc2cccc(Cl)c2C)c1,83.6%
8,CC1CCCCC1NC(=S)NC(=O)c1cccs1 (configuration not stated),49.2%
9,O=C(Nc1nc(=S)ss1)c1ccc(Cl)cc1Cl,122%
10,O=C(NNC(=S)NC(=O)c1sc2ccccc2c1Cl)c1ccc(Cl)cc1,32.9%
11,O=C(N/N=C/c1ccc2cccc(OCc3ccccc3)c2n1)c1ccc(Br)cc1,12%
12,CC(CCc1ccccc1)NC(=S)NC(=O)c1ccco1 (configuration not stated),43%
13,Cc1cc(OCc2ccc(C(=O)Nc3ccc(C(=O)O)cc3)o2)ccc1Cl,5.6%
14,C/C(=N/NC(=O)c1cc2ccccc2cc1O)c1ccco1,87.3%
15,COc1cc(OC)cc(C(=O)NC(=S)N(Cc2ccccc2)C(C)C)c1,45.9%
16,COc1cccc(/C=N/Nc2nc3ccccc3[nH]2)c1O,24.7%
17,Cc1nc(NCCc2ccc(S(N)(=O)=O)cc2)c2c(C)c(C)sc2n1,15.2%
18,Cc1cccc(Cn2c(O)c(N=NC(=S)Nc3ccccc3F)c3ccccc32)c1,5.5%
19,O=C1c2ccccc2C(=O)N1c1cccnc1,6.9%
20,O=c1[nH]c(C(Cl)(Cl)Cl)nc2ccc3ccccc3c12,37%
21,COc1cccc(C(=O)NNC(=O)C(=O)Nc2ccc(C)c(Cl)c2)c1,98.2%
22,Cc1cc(C)nc(NS(=O)(=O)c2ccc(NC(=O)Cc3ccccc3)cc2)n1,12.6%
23,C/C(=N\NC(=O)CSc1nc2ccccc2o1)c1ccc(O)cc1,-1.7% (active)
24,CN1C(=O)c2ccc(C(=O)NCc3ccccc3)cc2C1=O,10.5%
25,Cc1ccc(NC(=O)CN2C(=O)S/C(=C/c3ccc(-c4cc(C(=O)O)ccc4C)o3)C2=O)cc1C,4.8%

row,SMILES,activity change vs negative control
1,COc1ccc(C(=O)N2CCN(Cc3ccc4c(c3)OCO4)CC2)cc1[N+](=O)[O-],4.4%
2,COc1ccccc1C(=O)NNC(=O)C(=O)Nc1ccc(C)cc1,162%
3,CCn1ncc(Cl)c1C(=O)NC(=S)Nc1ccccc1Br,51.3%
4,O=C(NC(=S)N(CCCCO)C1CCCCC1)c1sc2ccccc2c1Cl,53.8%
5,CC(C)(C)C1(O)CC(C(F)(F)F)=NN1C(=O)Cc1ccc([N+](=O)[O-])cc1 (configuration not stated),10.6%
6,O=c1c2ccccc2[nH]c(=S)n1CCC1=CCCCC1,49.3%
7,O=C(Nc1nc(-c2ccccc2)c(-c2ccccc2)o1)c1ccc(F)cc1,40.3%
8,COc1ccccc1NC(=O)C1CCCN1C(=O)NCc1ccccc1 (configuration not stated),-1.2% (active)
9,Cn1cnnc1SCC(=O)NCc1ccccc1,-1.1% (active)
10,O=C(CNC(=O)c1ccccc1)NCc1ccc(Cl)cc1,10.8%
11,CC(C)COn1c(=S)[nH]c2ccccc2c1=O,34.7%
12,O=C(Nc1nc2c(F)cc(F)cc2s1)C1COc2ccccc2O1 (configuration not stated),3.8%
13,CCCN(C(=O)c1ccco1)c1nnc(-c2ccncc2)s1,7.1%
14,S=c1nc(C2CC2)[nH]c2ccccc12,58.2%
15,O=C(NC(=S)Nc1ccccc1N1CCCC1)c1ccc([N+](=O)[O-])cc1,21.1%
16,CC(C)N(Cc1ccccc1)C(=S)NC(=O)C1(C)CC1(Cl)Cl (configuration not stated),53.8%
17,CCOc1ccc(C(=O)NC(=S)N(Cc2ccccc2)Cc2ccccc2)cc1,15.8%
18,CCOc1cc(N2CCOCC2)c(OCC)cc1NC(=O)Cn1nc(C)c([N+](=O)[O-])c1C,12.9%
19,COc1ccc(/C=C/C(=O)NC(=S)NNC(=O)c2cccs2)cc1,6.5%
20,Cc1ccc(/C=C/C(=O)c2ccccc(=O)c2O)c(C)c1,63.1%
21,C=CCn1c(=S)[nH]c2sc3c(c2c1=O)CCC3,64.2%
22,S=c1[nH]nc(-c2ccco2)n1/N=C/C(Cl)=C/c1ccccc1,10.3%
